{"source": "the supplement of paper PMC8728848", "experiment_in_all_cases": "glycan array binding signal (z-score within array); higher = stronger binding", "settings_in_all_cases": "glycan notation: IUPAC condensed, linker removed", "key": {"Gal3S4S(b1-4)GlcNAc": {"biological_target": "Gal3S4S(b1-4)GlcNAc", "outline": "(§1)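 Arrays were curated from the Consortium for Functional Glycomics database, 3228 in total, and kept only where the protein sequence was available. Binding is expressed as a within-array Z-score. This score was averaged across arrays of the same protein sequence at different concentrations or buffers and across linkers, and negative values can be read as non-binding.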"}, "GalNAc3S(b1-4)GlcNAc3S": {"biological_target": "GalNAc3S(b1-4)GlcNAc3S", "outline": "as §1"}, "[1]": {"biological_target": "GlcNAc(b1-2)[GlcNAc(b1-4)]Man(a1-3)[GlcNAc(b1-4)][GlcNAc(b1-2)[GlcNAc(b1-6)]Man(a1-6)]Man(b1-4)GlcNAc(b1-4)[Fuc(a1-6)]GlcNAc", "outline": "as §1"}, "GlcNAc(b1-3)Fuc": {"biological_target": "GlcNAc(b1-3)Fuc", "outline": "as §1"}, "[2]": {"biological_target": "GlcNAc(b1-3)Gal(b1-4)GlcNAc", "outline": "as §1"}, "GlcNAc(b1-4)GlcNAc": {"biological_target": "GlcNAc(b1-4)GlcNAc", "outline": "as §1"}, "[3]": {"biological_target": "Kdn(a2-3)Gal(b1-4)[Fuc(a1-3)]GlcNAc", "outline": "as §1"}, "[4]": {"biological_target": "Man(a1-2)Man(a1-2)Man(a1-6)[Man(a1-3)]Man", "outline": "as §1"}, "[5]": {"biological_target": "Man(a1-2)Man(a1-3)[Man(a1-2)Man(a1-6)]Man(a1-6)[Man(a1-2)Man(a1-2)Man(a1-3)]Man", "outline": "as §1"}, "MurNAc(b1-4)GlcNAc": {"biological_target": "MurNAc(b1-4)GlcNAc", "outline": "as §1"}, "[6]": {"biological_target": "Neu5Ac(a2-3)Gal(b1-3)GlcNAc(b1-2)Man(a1-3)[Neu5Ac(a2-3)Gal(b1-3)GlcNAc(b1-2)Man(a1-6)]Man(b1-4)GlcNAc(b1-4)GlcNAc", "outline": "as §1"}, "[7]": {"biological_target": "Neu5Ac(a2-3)Gal(b1-3)GlcNAc(b1-3)GalNAc", "outline": "as §1"}, "[8]": {"biological_target": "Neu5Ac(a2-3)Gal(b1-3)GlcNAc(b1-4)Gal(b1-4)Glc", "outline": "as §1"}, "[9]": {"biological_target": "Neu5Ac(a2-3)Gal(b1-3)[Fuc(a1-4)]GlcNAc(b1-3)Gal(b1-3)[Fuc(a1-4)]GlcNAc", "outline": "as §1"}, "[10]": {"biological_target": "Neu5Ac(a2-3)Gal(b1-4)GlcNAc(b1-3)Gal", "outline": "as §1"}, "[11]": {"biological_target": "Neu5Ac(a2-3)Gal(b1-4)GlcNAc(b1-6)[Gal(b1-3)]GalNAc", "outline": "as §1"}, "[12]": {"biological_target": "Neu5Ac(a2-3)Gal(b1-4)[Fuc(a1-3)]GlcNAc(b1-6)[Gal(b1-3)]GalNAc", "outline": "as §1"}, "[13]": {"biological_target": "Neu5Ac(a2-3)[GalNAc(b1-4)]Gal(b1-4)GlcNAc(b1-3)GalNAc", "outline": "as §1"}, "[14]": {"biological_target": "Neu5Ac(a2-6)Gal(b1-4)GlcNAc(b1-2)Man(a1-3)[Neu5Ac(a2-3)Gal(b1-4)GlcNAc(b1-2)Man(a1-6)]Man(b1-4)GlcNAc(b1-4)GlcNAc", "outline": "as §1"}, "[15]": {"biological_target": "Neu5Ac(a2-6)Gal(b1-4)GlcNAc(b1-2)[Neu5Ac(a2-6)Gal(b1-4)GlcNAc(b1-4)]Man(a1-3)[GlcNAc(b1-4)][Neu5Ac(a2-6)Gal(b1-4)GlcNAc(b1-4)Man(a1-6)]Man(b1-4)GlcNAc(b1-4)GlcNAc", "outline": "as §1"}, "[16]": {"biological_target": "Neu5Ac(a2-6)Gal(b1-4)GlcNAc(b1-2)[Neu5Ac(a2-6)Gal(b1-4)GlcNAc(b1-6)]Man(a1-6)[Neu5Ac(a2-6)Gal(b1-4)GlcNAc(b1-2)Man(a1-3)][GlcNAc(b1-4)]Man(b1-4)GlcNAc(b1-4)GlcNAc", "outline": "as §1"}, "[17]": {"biological_target": "Neu5Ac(a2-8)Neu5Ac(a2-3)Gal(b1-4)Glc", "outline": "as §1"}, "[18]": {"biological_target": "Neu5Ac(a2-8)Neu5Ac(a2-8)Neu5Ac(a2-8)Neu5Ac(a2-3)[GalNAc(b1-4)]Gal(b1-4)Glc", "outline": "as §1"}, "[19]": {"biological_target": "Neu5Ac9Ac(a2-3)Gal(b1-4)GlcNAc", "outline": "as §1"}}, "note": "About 410 targets per protein were measured; listed, in parts, are those with the strongest signals and a random draw of the rest."}
{"binder": "DC-Sign (Homo sapiens), Q9NNX6 (protein) MSDSKEPRLQQLGLLEEEQLRGLGFRQTRGYKSLAGCLGHGPLVLQLLSFTLLAGLLVQVSKVPSSISQEQSRQDAIYQNLTQLKAAVGELSEKSKLQEIYQELTQLKAAVGELPEKSKLQEIYQELTRLKAAVGELPEKSKLQEIYQELTWLKAAVGELPEKSKMQEIYQELTRLKAAVGELPEKSKQQEIYQELTRLKAAVGELPEKSKQQEIYQELTRLKAAVGELPEKSKQQEIYQELTQLKAAVERLCHPCPWEWTFFQGNCYFMSNSQRNWHDSITACKEVGAQLVVIKSAEEQNFLQLQSSRSNRFTWMGLSDLNQEGTWQWVDGSPLLPSFKQYWNRGEPNNVGEEDCAEFSGNGWNDDKCNLAKFWICKKSAASCSRDEEQFLSPAPATPNPPPA", "values": [{"measurement": "glycan array binding signal (z-score)", "setting": "Gal3S4S(b1-4)GlcNAc", "result": -0.195}, {"measurement": "glycan array binding signal (z-score)", "setting": "GalNAc3S(b1-4)GlcNAc3S", "result": -0.101}, {"measurement": "glycan array binding signal (z-score)", "setting": "[1]", "result": -0.179}, {"measurement": "glycan array binding signal (z-score)", "setting": "GlcNAc(b1-3)Fuc", "result": -0.17}, {"measurement": "glycan array binding signal (z-score)", "setting": "[2]", "result": -0.089}, {"measurement": "glycan array binding signal (z-score)", "setting": "GlcNAc(b1-4)GlcNAc", "result": -0.109}, {"measurement": "glycan array binding signal (z-score)", "setting": "[3]", "result": -0.1}, {"measurement": "glycan array binding signal (z-score)", "setting": "[4]", "result": 4.51}, {"measurement": "glycan array binding signal (z-score)", "setting": "[5]", "result": 8.32}, {"measurement": "glycan array binding signal (z-score)", "setting": "MurNAc(b1-4)GlcNAc", "result": 0.01}, {"measurement": "glycan array binding signal (z-score)", "setting": "[6]", "result": -0.202}, {"measurement": "glycan array binding signal (z-score)", "setting": "[7]", "result": -0.142}, {"measurement": "glycan array binding signal (z-score)", "setting": "[8]", "result": -0.183}, {"measurement": "glycan array binding signal (z-score)", "setting": "[9]", "result": 1.83}, {"measurement": "glycan array binding signal (z-score)", "setting": "[10]", "result": -0.186}, {"measurement": "glycan array binding signal (z-score)", "setting": "[11]", "result": -0.171}, {"measurement": "glycan array binding signal (z-score)", "setting": "[12]", "result": -0.164}, {"measurement": "glycan array binding signal (z-score)", "setting": "[13]", "result": -0.171}, {"measurement": "glycan array binding signal (z-score)", "setting": "[14]", "result": -0.097}, {"measurement": "glycan array binding signal (z-score)", "setting": "[15]", "result": -0.183}, {"measurement": "glycan array binding signal (z-score)", "setting": "[16]", "result": -0.167}, {"measurement": "glycan array binding signal (z-score)", "setting": "[17]", "result": -0.177}, {"measurement": "glycan array binding signal (z-score)", "setting": "[18]", "result": -0.19}, {"measurement": "glycan array binding signal (z-score)", "setting": "[19]", "result": -0.175}]}
